In all, about 13,000 compounds went through this assay and about 3,200 (25%) showed an effect of 50% or more. The list shows a part of the results.
test system: P. falciparum stage V gametocytes; set-up: BacTiter-Glo ATP luminescence viability of purified stage V gametocytes in 384-well plates, per cent inhibition versus DMSO; conditions: 48 h, 5 µM; inhibitor

Structure (SMILES) | % Inhibition [%]
COc1ccc(NC(=O)Nc2cccc(-c3cccc(-c4nc5ccccc5[nH]4)c3)c2)cc1 [TCMDC-133246] | -3.32
COc1ccc(Cl)cc1N1CCN(CCCNC(=O)c2ccc(-c3nc4cc(Cl)c(F)cc4[nH]3)c(F)c2)CC1 [TCMDC-140098] | -15.17
COc1ccc(O)c(Cc2cnc3nc(N)nc(N)c3c2C)c1 [TCMDC-137998] | -28.9
CCC1CN2CCc3c([nH]c4ccccc34)C2CC1CC1=NCCc2c1[nH]c1ccccc21 (stereo not shown) [TCMDC-141998] | 9.363
CC(=O)c1ccccc1C(=O)N1CCOc2ccc(C(O)C(c3ccccc3)c3ccccc3)cc2C1 (stereo not shown) [TCMDC-124667] | -12.26
O=C(Nc1ccc(C(=O)N2CCN(CCN3CCN(c4cccc(C(F)(F)F)c4)CC3)CC2)cc1)c1cc(Cl)cc(Cl)c1 [TCMDC-138146] | -60.88
Cc1ccccc1CNc1noc(-c2c(-c3ccccc3)noc2C)n1 [TCMDC-134201] | -15.74
CCN1CCCC1CNC(=O)c1cc2c(-c3ccc(Cl)cc3)nn(C)c2s1 (stereo not drawn) [TCMDC-123579] | 67.12
Cc1nnsc1C(=O)Nc1ccc(-c2ccc(-c3nc4cccc(C)c4[nH]3)s2)cc1 [TCMDC-137090] | 0.4196
COc1cccc(C(=O)NCCOc2ccccc2)c1Oc1ccccc1 [TCMDC-141238] | 4.712
Nc1nccc2ccc(-c3ccc(OCc4ccccc4)cc3)cc12 [TCMDC-133423] | 12.93
CCOC(=O)N1CCC(NC(=O)c2ccc(C(C)(C)C)cc2OC)CC1 [TCMDC-139314] | 15.99
O=C(C=Cc1ccc(Cl)c(Cl)c1)NCCCCCN1CCCC(CCCNC(=O)c2ccc3c(c2)OCO3)C1 (stereo not shown) [TCMDC-139580] | 81.7
O=C(c1cc(OC(F)(F)F)ccc1O)N1CCN(c2ccccc2)CC1 [TCMDC-141127] | 10.35
Cc1ccccc1C1CCN(C2CCC(NC(=O)/C=C/c3c(F)ccc(F)c3F)CC2)CC1 (stereo not drawn) [TCMDC-133512] | -94.66
CCN(CC)CCCNc1nccc(N(C)c2ccc(NC(=O)Nc3cc(C(F)(F)F)ccc3F)cc2)n1 [TCMDC-141634] | 97.67
COc1ccc(Cc2cccc(C(C(=O)NCc3cc(Cl)cc(Cl)c3)N3CCN(C)CC3)c2)cc1 (stereo not drawn) [TCMDC-135619] | 76.97
CNC(=O)c1ccc2[nH]cc(C3CCN(CC4CCC(NC(=O)/C=C/c5ccccc5Cl)CC4)CC3)c2c1 (stereo not drawn) [TCMDC-139978] | -4.902
C=CC(C)C1OC(=O)c2cc(OC)cc(OC)c21 (stereo not drawn) [TCMDC-138676] | 102.9
COc1ccc(NC(=O)NC2CCN(CCCCCNC(=O)/C=C/c3ccc(Cl)c(Cl)c3)CC2)cc1 [TCMDC-135709] | -22.99
COc1ccc2ccccc2c1CCCCN1CCN(CC(c2ccc(F)cc2)N2CCN(C3CCCC3)CC2)CC1 (stereo not drawn) [TCMDC-135865] | -18.03
O=C(NC(NC(=S)Nc1ccc([N+](=O)[O-])cc1)C(Cl)(Cl)Cl)c1cccc(Cl)c1 (stereo not drawn) [TCMDC-124130] | -46.64
